Outcome and AC50 data for 5 compounds are collected here from PubChem BioAssay (EPA / NIEHS).

As a reminder, the AC50 is the midpoint of the concentration-response curve, whichever way the signal moves.

Read-out in assay [1]: Interleukin-1 alpha (IL1a), IL1A (gene 3552)
The assay can be described thus: BSK_KF3CT_IL1a: BioMAP Diversity Plus: KF3CT Assay for Interleukin-1 alpha (IL1a) Biomarker Activity (AID 2283070). Particulars: primary human keratinocytes with fibroblasts; actives raise or lower the signal. In outline: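 Chemicals were dosed onto co-cultured human keratinocytes and foreskin fibroblasts, IL-1a was quantified by ELISA at 24 h, and activity was fitted in both directions relative to DMSO controls.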

Read-out in assay [2]: TIMP metallopeptidase inhibitor 2 (TIMP2), TIMP2 (gene 7077)
Briefly: BSK_KF3CT_TIMP2: BioMAP Diversity Plus: KF3CT Assay for TIMP metallopeptidase inhibitor 2 (TIMP2) Biomarker Activity (AID 2283071). Particulars: primary human keratinocytes with fibroblasts; actives raise or lower the signal. In outline:
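Cells: human keratinocytes co-cultured with foreskin fibroblasts. Treat with chemical, 24 h. Measure TIMP-2 by ELISA; fit curves bidirectionally vs DMSO baseline.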

Read-out in assay [3]: Transforming growth factor beta 1 (TGFb1), TGFB1 (gene 7040)
The assay can be described thus: BSK_KF3CT_TGFb1: BioMAP Diversity Plus: KF3CT Assay for Transforming growth factor beta 1 (TGFb1) Biomarker Activity (AID 2283072). As to conditions: primary human keratinocytes with fibroblasts; actives raise or lower the signal. In outline: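 Primary human skin cells (keratinocytes, foreskin fibroblasts) were co-cultured, exposed to test chemical and sampled at 24 h. TGF-b1 levels were measured by ELISA and fitted bidirectionally relative to DMSO.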

Read-out in assay [4]: C-C motif chemokine 2 (Homo sapiens) (UniProt P13500)
Briefly: BSK_KF3CT_MCP1: BioMAP Diversity Plus: KF3CT Assay for Monocyte Chemoattractant Protein 1 (MCP1/CCL2) Biomarker Activity (AID 2283073). As to conditions: primary human keratinocytes with fibroblasts; actives raise or lower the signal. In outline: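 Keratinocytes and foreskin fibroblasts were co-cultured, dosed with chemical, and sampled 24 h later. MCP-1 was quantified by ELISA, and the endpoint was analyzed with bidirectional fitting using DMSO as negative control.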

Read-out in assay [5]: Matrix Metallopeptidase 9 (MMP9), MMP9 (gene 4318)
The assay can be described thus: BSK_KF3CT_MMP9: BioMAP Diversity Plus: KF3CT Assay for Matrix Metallopeptidase 9 (MMP9) Biomarker Activity (AID 2283074).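 As to AC50: MMP9 protein level quantified by ELISA in the co-culture.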 Particulars: primary human keratinocytes with fibroblasts; actives raise or lower the signal. In outline: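 Human keratinocyte/foreskin fibroblast co-culture; compound added; 24 h; MMP-9 by ELISA; bidirectional fit vs DMSO baseline.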

Read-out in assay [6]: urokinase plasminogen activator (uPA), PLAU (gene 5328)
Briefly: BSK_KF3CT_uPA: BioMAP Diversity Plus: KF3CT Assay for urokinase plasminogen activator (uPA) Biomarker Activity (AID 2283075). Particulars: primary human keratinocytes with fibroblasts; actives raise or lower the signal. In outline: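 ELISA readout of uPA, analyzed for signal gain or loss relative to DMSO, from a human primary keratinocyte–foreskin fibroblast co-culture measured 24 h after chemical treatment.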

Read-out in assay [7]: CD40, CD40 (gene 958)
Briefly: BSK_LPS_CD40: BioMAP Diversity Plus: LPS Assay for CD40 Biomarker Activity (AID 2283076). Particulars: primary human HUVEC with PBMC; actives raise or lower the signal. In outline:
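CD40 signal, measured by ELISA, is fitted in both directions relative to DMSO vehicle. The system is an LPS-driven human vascular primary co-culture of endothelial cells and PBMC, sampled 24 h after compound addition.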

Read-out in assay [8]: E-selectin (Homo sapiens) (UniProt P16581)
The assay can be described thus: BSK_LPS_Eselectin: BioMAP Diversity Plus: LPS Assay for Eselectin Biomarker Activity (AID 2283077). Particulars: primary human HUVEC with PBMC; actives raise or lower the signal. In outline: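 Signal of E-selectin, detected by ELISA, served as the endpoint; cells were umbilical vein endothelium with PBMC, read 24 h after treatment. DMSO defined baseline, and both increases and decreases were fitted.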

Read-out in assay [9]: Interleukin-8 (IL8), CXCL8 (gene 3576)
Briefly: BSK_LPS_IL8: BioMAP Diversity Plus: LPS Assay for Interleukin-8 (IL8) Biomarker Activity (AID 2283078). As to conditions: primary human HUVEC with PBMC; actives raise or lower the signal. In outline: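 Endothelial cells and PBMC from human donors are co-cultured, treated with chemicals and LPS, then assayed for IL-8 by ELISA after 24 h. Parallel SRB staining (0.1% SRB after 10% TCA fixation, 560 nm) flags cytotoxicity.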

The nature of assay [10]: BSK_LPS_SRB: Viability Assessment in the BioMAP Diversity Plus: LPS Assay (AID 2283079).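 Also: total protein by sulforhodamine B absorbance as a cytotoxicity measure; measured one day after compound addition; fitted in both directions against DMSO so loss or gain of signal counts.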 As to conditions: primary human HUVEC with PBMC. In outline:
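Overt cytotoxicity was gauged by sulforhodamine B total-protein staining in a primary human vascular endothelial and mononuclear cell co-culture 24 h post-dosing. Activity was fitted in both directions relative to DMSO.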

Read-out in assay [11]: Monocyte Chemoattractant Protein-1 (MCP1), CCL2 (gene 6347)
The assay can be described thus: BSK_LPS_MCP1: BioMAP Diversity Plus: LPS Assay for Monocyte Chemoattractant Protein-1 (MCP1) Biomarker Activity (AID 2283081).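 As to AC50: secreted MCP-1 protein quantified by ELISA in culture supernatant.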 Particulars: primary human HUVEC with PBMC; actives raise or lower the signal. In outline: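 LPS-stimulated HUVEC/PBMC co-culture; chemical, 24 h; MCP-1 by ELISA; bidirectional fit vs DMSO; cytotoxicity via SRB (0.1% stain, 10% TCA fix, 560 nm) in parallel wells.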

Assay [12] is described as follows: BSK_LPS_PGE2: BioMAP Diversity Plus: LPS Assay for Prostaglandin E2 (PGE2) Biomarker Activity (AID 2283082). Particulars: primary human HUVEC with PBMC; actives raise or lower the signal. In outline:
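LPS-activated HUVEC/PBMC co-culture; cmpd dosed, 24 h; PGE2 by ELISA; bidirectional fit vs DMSO; SRB (0.1%, TCA-fixed, 560 nm) in parallel plates for overt cytotox.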

Read-out in assay [13]: Tissue Factor, F3 (gene 2152)
Briefly: BSK_LPS_TissueFactor: BioMAP Diversity Plus: LPS Assay for Tissue Factor Biomarker Activity (AID 2283084). As to conditions: primary human HUVEC with PBMC; actives raise or lower the signal. In outline: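 In this co-culture system of umbilical vein endothelium with PBMC, stimulated with LPS, cell-surface CD142 is detected by ELISA at 24 h. Endpoint values derive from bidirectional fitting, DMSO serving as baseline.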

Read-out in assay [14]: Tumor necrosis factor (Homo sapiens) (UniProt P01375)
The assay can be described thus: BSK_LPS_TNFa: BioMAP Diversity Plus: LPS Assay for Tumour Necrosis Factor alpha (TNFa) Biomarker Activity (AID 2283085).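 As to AC50: TNFa protein level quantified by ELISA in the co-culture.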 Particulars: primary human HUVEC with PBMC; actives raise or lower the signal. In outline: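 Read-out is ELISA of TNFa in primary human endothelial cell–PBMC co-cultures at 24 h after compound. Activity in either direction was fitted against DMSO.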

Read-out in assay [15]: CD38, CD38 (gene 952)
The assay can be described thus: BSK_SAg_CD38: BioMAP Diversity Plus: SAg Assay for CD38 Biomarker Activity (AID 2283087). As to conditions: primary human HUVEC with PBMC; actives raise or lower the signal. In outline: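 Human HUVEC plus PBMC co-culture stimulated with superantigen; CD38 measured by ELISA 24 h after chemical dosing. Fluorescence read-out, bidirectional fit against DMSO; cytotoxicity tracked in parallel by SRB and Alamar Blue.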

Read-out in assay [16]: CD40, CD40 (gene 958)
Briefly: BSK_SAg_CD40: BioMAP Diversity Plus: SAg Assay for CD40 Biomarker Activity (AID 2283088). As to conditions: primary human HUVEC with PBMC; actives raise or lower the signal. In outline: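 Fluorescence ELISA read-out of CD40 from umbilical vein endothelium plus peripheral blood mononuclear cells, sampled 24 h after dosing. Values come from bidirectional curve fitting with DMSO as baseline.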

Read-out in assay [17]: CD69, CD69 (gene 969)
Briefly: BSK_SAg_CD69: BioMAP Diversity Plus: SAg Assay for CD69 Biomarker Activity (AID 2283089).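 As to AC50: cell surface CD69 protein quantified by ELISA with fluorescence detection.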 Particulars: primary human HUVEC with PBMC; actives raise or lower the signal. In outline: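 Primary human vascular co-culture (umbilical vein endothelium with peripheral blood mononuclear cells) exposed to test chemical for 24 h. CD69 levels quantified by fluorescence ELISA; DMSO served as negative control for bidirectional fitting.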

Read-out in assay [18]: Macrophage colony-stimulating factor (MCSF), CSF1 (gene 1435)
Briefly: BSK_LPS_MCSF: BioMAP Diversity Plus: LPS Assay for Macrophage colony-stimulating factor (MCSF) Biomarker Activity (AID 2283083). Particulars: primary human HUVEC with PBMC; actives raise or lower the signal. In outline: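 Compound is added to a human vascular primary co-culture of umbilical vein endothelium and blood mononuclear cells. After 24 h, M-CSF is quantified by ELISA. Signal changes are fitted in both directions against DMSO.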

Read-out in assay [19]: Vascular cell adhesion molecule 1 (VCAM1), VCAM1 (gene 7412)
The assay can be described thus: BSK_LPS_VCAM1: BioMAP Diversity Plus: LPS Assay for Vascular cell adhesion molecule 1 (VCAM1) Biomarker Activity (AID 2283086). As to conditions: primary human HUVEC with PBMC; actives raise or lower the signal. In outline: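 HUVEC + PBMC co-culture, LPS system; compound 24 h; VCAM-1 by ELISA; bidirectional fit vs DMSO control; parallel SRB (0.1%, TCA-fixed, 560 nm) for cytotoxicity.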

Active and inactive are the calls of the source. The calls were made as follows: active = hit-call score of the fitted dose curve at least 0.9, where 1 is the maximum; inactive = score below 0.9.

Sequence of E-selectin (Homo sapiens) (P16581 whole entry, looked up): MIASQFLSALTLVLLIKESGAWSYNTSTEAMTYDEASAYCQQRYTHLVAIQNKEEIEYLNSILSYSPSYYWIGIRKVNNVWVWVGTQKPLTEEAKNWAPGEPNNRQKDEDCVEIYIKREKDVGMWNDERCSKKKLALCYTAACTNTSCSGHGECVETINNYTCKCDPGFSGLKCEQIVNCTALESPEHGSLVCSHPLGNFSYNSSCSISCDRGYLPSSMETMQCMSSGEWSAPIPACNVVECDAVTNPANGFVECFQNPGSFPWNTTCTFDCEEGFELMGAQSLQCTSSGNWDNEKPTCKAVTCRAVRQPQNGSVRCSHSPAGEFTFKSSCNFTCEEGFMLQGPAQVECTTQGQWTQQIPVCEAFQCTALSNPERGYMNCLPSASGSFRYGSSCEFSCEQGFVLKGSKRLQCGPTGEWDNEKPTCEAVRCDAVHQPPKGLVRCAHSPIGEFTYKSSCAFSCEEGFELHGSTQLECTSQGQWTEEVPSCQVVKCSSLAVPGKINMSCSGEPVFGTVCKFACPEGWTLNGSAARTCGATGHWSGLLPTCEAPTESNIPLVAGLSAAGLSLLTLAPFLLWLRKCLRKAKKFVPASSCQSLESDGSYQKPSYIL
Sequence of Tumor necrosis factor (Homo sapiens) (P01375 whole entry, looked up): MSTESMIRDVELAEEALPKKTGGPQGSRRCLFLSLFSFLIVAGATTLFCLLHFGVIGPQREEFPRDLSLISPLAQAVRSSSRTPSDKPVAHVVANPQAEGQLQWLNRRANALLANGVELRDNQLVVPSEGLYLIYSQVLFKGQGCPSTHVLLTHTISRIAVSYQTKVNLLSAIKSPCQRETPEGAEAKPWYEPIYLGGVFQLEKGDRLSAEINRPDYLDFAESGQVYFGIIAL

As to `CCC(=O)OCC=Cc1ccccc1`, the result in assay [1], in assay [2], in assay [3], in [4], in assay [5] and in assay [6] was inactive. For the same compound, the outcome in assay [7], in assay [8], in assay [9], in assay [10], in assay [11] and in assay [12] was inactive. Besides, the result in assay [13], in assay [14], in [15], in assay [16] and in assay [17] was inactive.
In the case of `CC1(C)[C@H](C=C(Cl)Cl)[C@H]1C(=O)OCc1cccc(Oc2ccccc2)c1`, the outcome in [1], in assay [2], in [3], in assay [4], in [5] and in assay [6] was inactive. Further, the outcome in [7], in assay [8], in [9], in [10], in assay [11] and in assay [14] was inactive. The result in assay [15], in assay [16] and in assay [17] was inactive.
For the compound `CCCCCCCCCC(=O)OCC`, the outcome in assay [1], in assay [2], in assay [5], in [6], in assay [8] and in assay [9] was inactive. In addition, the result in assay [10], in [11], in [14], in assay [15], in assay [16] and in assay [17] was inactive. Besides, the concentration at half-maximal activity (AC50) in assay [3] is 32.2 µM (active); in assay [4] it was 13.3 µM (active).
Regarding `CCOC(=O)C=Cc1ccccc1`, the outcome in assay [1], in assay [2], in assay [3], in assay [4], in [5] and in [6] was inactive. Moreover, the result in assay [8], in assay [9], in [10], in assay [11], in [18] and in assay [14] was inactive. Further, the outcome in assay [19], in assay [15], in [16] and in assay [17] was inactive.
For `C=CC(=O)OCC(CO)(COC(=O)C=C)COC(=O)C=C`, the AC50 in assay [1] is 517 nM (active); in assay [2], 529 nM (active); in assay [3] it was 0.415 µM (active); in assay [4], 5.44 µM (active); in [5] it was 400 nM (active); in assay [6], 685 nM (active). The concentration at half-maximal activity (AC50) in assay [8] was 311 nM (active); in assay [9], 3.97 µM (active); in assay [10] it was 749 nM (active); in assay [11] it was 81.6 nM (active); in [14], 163 nM (active); in assay [19] it was 140 nM (active). The concentration at half-maximal activity (AC50) in assay [15] is 340 nM (active); in assay [16], 696 nM (active); in assay [17] it was 384 nM (active).
